For four compounds, z-score and composite z-score results are on record in PubChem BioAssay.

Molecules are shown by their SMILES. Activity calls are given as the source filed them.

A short description of assay [1]: optical density shifts of acrAB sulA E. coli – strain DRC41, OD650, 48 h, E. coli filamentation inducer project, primary screen (AID 1152).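 Also: E. coli MC1000 strain DRC41 lacking acrAB efflux pump and sulA.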 Particulars: higher = more signal, called active from +8 up or from −8 down.
Assay [2] is described as follows: probe aLefty1 binding on compound microarray – biochemical, small-molecule microarray, 635/667 nm fluorescence, primary screen (AID 1153).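 Also: score merges spot fluorescence with signal-to-noise ratio from the scanned slide images.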 The note with it: higher = more signal.
The nature of assay [3]: plasmodial surface anion channel blockers, osmotic lysis – cell-based, P. falciparum Indochina, OD700, 1 h, primary screen (AID 1154). The note with it: P. falciparum Indochina infected RBC osmotic lysis, higher = more signal, called active from +8 up or from −8 down.
Assay [4] in a line: plasmodial surface anion channel blockers, osmotic lysis – cell-based, P. falciparum Indochina, OD700, 2 h, primary screen (AID 1155).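 Also: lysis reports solute entry through the parasite surface anion channel PSAC.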 Particulars: P. falciparum Indochina infected erythrocytes, higher = more signal, called active from +8 up or from −8 down.
Assay [5] is described as follows: changes in parasitized red cell lysis, either direction – P. falciparum Indochina, OD700, 3 h, PSAC antagonist project, primary screen (AID 1156). Particulars: P. falciparum-infected erythrocytes, osmotic lysis, higher = more signal, called active from +8 up or from −8 down.
A short description of assay [6]: plasmodial surface anion channel blockers, osmotic lysis – cell-based, P. falciparum Indochina, OD700, 18 h, primary screen (AID 1157). Particulars: P. falciparum Indochina infected erythrocytes, osmotic lysis OD700, 18 h; higher = more signal, called active from +8 up or from −8 down.
Assay [7] can be described thus: S6 kinase pathway phospho-S6 level changes – cell-based, A549, cytoblot, luminescence, serum-stimulated, primary screen (AID 1158).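 Also: serum-stimulated A549 lung adenocarcinoma cells; signal is phosphorylated S6 detected by cytoblot immunostaining with HRP secondary.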 Particulars: 5 h, higher = more signal.
The target in assay [8] is NADPH oxidase 2 (Homo sapiens) (UniProt P04839). Nature of the assay: compounds shifting NOX2 Amplex Red fluorescence – cell-based, HEK293-NOX2, PMA-stimulated, NOX inhibitor project, primary screen (AID 1159). Also: test concentration not given here. Particulars: 45 min, higher = more signal, called active from +8 up or from −8 down.
Assay [9] deals with NADPH oxidase 4 (Homo sapiens) (UniProt Q9NPH5). Nature of the assay: compounds shifting NOX4 Amplex Red fluorescence – cell-based, HEK293-NOX4, tetracycline-induced, NOX inhibitor project, primary screen (AID 1160). Particulars: HEK293-NOX4, Amplex Red H2O2 fluorescence, 45 min; higher = more signal, called active from +8 up or from −8 down.
For assay [10], the target named is NADPH oxidase 5 (Homo sapiens) (UniProt Q96PH1). The experiment in a line: compounds shifting NOX5 Amplex Red fluorescence – cell-based, HEK293-NOX5, NOX inhibitor project, primary screen (AID 1161). The note with it: HEK293-NOX5, ionomycin, 45 min, higher = more signal.
Assay [11] in a line: compound effects on lung adenocarcinoma cell viability – A549, calcein-AM fluorescence, 48 h, basal, profiling panel (AID 1162). Also: test concentration not given here. Particulars: higher = more signal.
Assay [12] in a line: compound effects on differentiated 3T3-L1 adipocyte viability – cell-based, 3T3-L1 adipocytes, calcein-AM fluorescence, 48 h, basal, profiling panel (AID 1163). Also: test concentration not given here. Particulars: 3T3-L1 adipocytes viability, higher = more signal.
Assay [13] can be described thus: compound effects on hepatocellular carcinoma cell viability – HepG2, calcein-AM fluorescence, 48 h, basal, profiling panel (AID 1164). Also: test concentration not given here. The note with it: higher = more signal.
Assay [14] is described as follows: compound effects on multiple myeloma cell viability – MM1S, calcein-AM fluorescence, 48 h, basal, profiling panel (AID 1165).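 Also: viability of MM1S multiple myeloma cells under basal unstimulated conditions; test concentration not given here.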 The note with it: higher = more signal.
A short description of assay [15]: calcein-AM signal in unstimulated myeloma cells – cell-based, calcein-AM fluorescence, 48 h, PK04 Diversity Set, profiling panel (AID 1166).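 Also: cells grown under basal conditions without added stimulus; test concentration not given here.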 Particulars: RPMI8226 myeloma viability, higher = more signal.
Assay [16] can be described thus: JC-1 mitochondrial signal, unstimulated HepG2 cells – cell-based, JC-1 fluorescence, 24 h, 100 nL compound, profiling panel (AID 1167). Also: test concentration not given here. The note with it: HepG2 mitochondrial potential, higher = more signal.
Assay [17] can be described thus: JC-1 mitochondrial signal, unstimulated adipocytes – cell-based, JC-1 fluorescence, 3T3-L1 adipocytes, 24 h, 100 nL compound, profiling panel (AID 1168). Also: test concentration not given here. The note with it: JC-1 mitochondrial fluorescence, higher = more signal, called active from +8 up or from −8 down.
Assay [18] in a line: JC-1 mitochondrial signal, unstimulated myeloma cells – cell-based, JC-1 fluorescence, RPMI8226, 24 h, 100 nL compound, profiling panel (AID 1169). Also: test concentration not given here. The note with it: JC-1 mitochondrial potential fluorescence, higher = more signal.
Assay [19] is described as follows: JC-1 mitochondrial signal, unstimulated MM1S myeloma – cell-based, JC-1 fluorescence, 24 h, 100 nL compound, profiling panel (AID 1170). Also: test concentration not given here. The note with it: MM1S mitochondrial potential, higher = more signal.
A short description of assay [20]: resazurin metabolic signal in A549 cells – cell-based, resazurin fluorescence, 24 h, PK04 Diversity Set, profiling panel (AID 1171). Also: test concentration not given here. The note with it: A549 viability, higher = more signal, called active from +8 up or from −8 down.

Chain of NADPH oxidase 5 (Homo sapiens) (Q96PH1 whole entry, looked up): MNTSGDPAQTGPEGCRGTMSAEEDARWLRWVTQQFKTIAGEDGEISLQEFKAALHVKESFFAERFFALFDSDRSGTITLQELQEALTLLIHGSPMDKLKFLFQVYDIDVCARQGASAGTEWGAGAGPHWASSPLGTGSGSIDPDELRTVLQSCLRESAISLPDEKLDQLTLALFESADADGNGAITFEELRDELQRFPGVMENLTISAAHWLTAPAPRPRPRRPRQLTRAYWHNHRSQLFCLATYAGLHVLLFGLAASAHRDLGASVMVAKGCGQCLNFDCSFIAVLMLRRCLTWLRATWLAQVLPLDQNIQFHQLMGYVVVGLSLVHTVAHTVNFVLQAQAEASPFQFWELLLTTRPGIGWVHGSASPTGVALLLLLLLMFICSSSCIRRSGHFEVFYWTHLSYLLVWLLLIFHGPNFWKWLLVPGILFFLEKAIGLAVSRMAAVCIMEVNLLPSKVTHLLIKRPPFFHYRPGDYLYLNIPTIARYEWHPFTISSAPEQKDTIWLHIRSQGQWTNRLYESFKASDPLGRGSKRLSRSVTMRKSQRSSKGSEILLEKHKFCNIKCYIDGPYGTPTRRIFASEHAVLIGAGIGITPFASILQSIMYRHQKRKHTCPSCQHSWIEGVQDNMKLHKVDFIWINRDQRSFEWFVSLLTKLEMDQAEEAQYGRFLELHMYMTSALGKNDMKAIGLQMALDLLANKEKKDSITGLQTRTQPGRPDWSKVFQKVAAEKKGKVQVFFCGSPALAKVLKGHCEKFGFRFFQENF
Chain of NADPH oxidase 2 (Homo sapiens) (P04839 whole entry, looked up): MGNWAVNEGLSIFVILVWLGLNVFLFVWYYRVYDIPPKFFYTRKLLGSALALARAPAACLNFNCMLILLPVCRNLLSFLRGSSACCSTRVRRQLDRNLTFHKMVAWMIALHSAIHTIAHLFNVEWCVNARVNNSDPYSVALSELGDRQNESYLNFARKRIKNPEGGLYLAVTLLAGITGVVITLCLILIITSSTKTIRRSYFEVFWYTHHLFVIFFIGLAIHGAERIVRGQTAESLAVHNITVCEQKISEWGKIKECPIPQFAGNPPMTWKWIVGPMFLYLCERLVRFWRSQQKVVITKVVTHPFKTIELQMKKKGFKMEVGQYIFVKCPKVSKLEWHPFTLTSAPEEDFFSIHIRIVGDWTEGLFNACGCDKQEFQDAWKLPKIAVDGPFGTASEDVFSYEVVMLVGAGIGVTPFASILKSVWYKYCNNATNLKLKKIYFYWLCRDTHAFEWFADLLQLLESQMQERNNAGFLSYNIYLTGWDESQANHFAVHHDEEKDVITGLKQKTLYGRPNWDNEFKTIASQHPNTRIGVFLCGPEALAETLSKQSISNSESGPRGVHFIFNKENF
Chain of NADPH oxidase 4 (Homo sapiens) (Q9NPH5 whole entry, looked up): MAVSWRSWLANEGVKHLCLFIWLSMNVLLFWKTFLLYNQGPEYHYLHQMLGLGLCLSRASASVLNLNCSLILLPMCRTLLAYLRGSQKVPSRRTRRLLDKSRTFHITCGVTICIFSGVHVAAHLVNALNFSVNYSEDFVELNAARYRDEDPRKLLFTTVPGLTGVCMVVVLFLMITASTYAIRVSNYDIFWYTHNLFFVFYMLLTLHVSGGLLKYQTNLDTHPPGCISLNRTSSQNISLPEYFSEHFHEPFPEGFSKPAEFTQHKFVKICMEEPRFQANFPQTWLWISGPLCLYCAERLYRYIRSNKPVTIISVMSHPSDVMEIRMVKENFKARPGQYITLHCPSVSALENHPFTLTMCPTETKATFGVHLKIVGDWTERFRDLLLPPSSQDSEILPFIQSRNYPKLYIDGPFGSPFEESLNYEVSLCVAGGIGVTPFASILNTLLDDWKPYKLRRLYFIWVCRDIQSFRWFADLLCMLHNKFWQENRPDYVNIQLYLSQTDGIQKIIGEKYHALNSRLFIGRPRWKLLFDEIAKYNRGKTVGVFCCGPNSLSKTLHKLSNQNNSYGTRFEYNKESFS

Turning to `O=C1C2C=CC(C(O)c3ccc4c(c3)OCO4)N(Nc3ccccc3)C2C(=O)N1c1ccccc1` (stereo not given), the z-score was -1.27 (inactive) in assay [1]; 0.805 (inactive) in assay [3]; 0.384 (inactive) in assay [4]; 1.15 (inactive) in assay [5]; 1.39 (inactive) in [6]; -0.777 in assay [7]. Moreover, the z-score in assay [8] is -0.279 (inactive); in [9], 0.756 (inactive); in assay [10], -1.12; in [11] it was -0.587; in assay [12], -0.756; in assay [13] it was -0.634. Further, the z-score in assay [14] is -0.427; in assay [15], 0.0871; in [16], -1.47; in assay [17], -1.19 (inactive); in [18], 0.558; in assay [19], -0.636. The z-score in assay [20] was 0.773 (inactive). The compound also registered a composite z-score in assay [2] of 0.065.

As for `COCCOC(=O)N1C(=O)[C@@]2(c3cc(C#CC4(O)CCCCCC4)ccc31)[C@H](C(=O)N1CCN(c3ncccn3)CC1)[C@H]1C(=O)O[C@H](c3ccccc3)[C@H](c3ccccc3)N1[C@@H]2c1ccccc1OCCO`, the z-score in assay [1] is -0.53 (inactive); in assay [3], 1.57 (inactive); in [4] it was 0.276 (inactive); in assay [5] it was 0.547 (inactive); in [6], 0.384 (inactive); in assay [7], -0.21. Besides, the z-score in assay [8] is 1.82 (inactive); in [9] it was -0.726 (inactive); in assay [10], 1.31; in assay [11] it was -0.118; in assay [12], 0.481; in assay [13], -0.594. The z-score in assay [14] was -0.483; in assay [15], -1.98; in assay [16] it was -0.151; in assay [17], 0.909 (inactive); in [18], -0.288; in assay [19], -0.589. For the same compound, in [20], the z-score was -0.0171 (inactive). The composite z-score in assay [2] amounted to 0.487.

`O=c1cccc(-c2ccco2)o1`: the z-score in [1] was -1.13 (inactive); in assay [3], 0.128 (inactive); in assay [4], 0.0564 (inactive); in assay [5], -0.394 (inactive); in assay [6], 0.143 (inactive); in assay [7], -0.397. For the same compound, the z-score was 0.523 (inactive) in assay [8]; -0.772 (inactive) in assay [9]; -0.722 in assay [10]; -0.69 in [11]; 0.474 in assay [12]; 0.219 in assay [13]. Further, the z-score in assay [14] is 0.0393; in assay [15], -0.159; in assay [16], -0.79; in assay [17] it was 1.1 (inactive); in [18], 0.773; in assay [19], -0.605. Moreover, the z-score in [20] was -0.214 (inactive). For the same compound, the composite z-score in assay [2] is -0.103.

For `C=C(COC)/C(=C/C[C@@H](OC(=O)c1ccncc1)c1ccccc1OCCO)c1cc(C(=O)OC)ccc1OC`, the z-score is 0.132 (inactive) in assay [1]; 23.5 (active) in assay [3]; 6 (inactive) in [4]; 1.74 (inactive) in [5]; 1.02 (inactive) in [6]; 0.171 in assay [7]. Besides, the z-score in [8] is -0.97 (inactive); in assay [9] it was -1.4 (inactive); in assay [10], -2.07; in assay [11], 2.37; in assay [12] it was -0.193; in [13], -0.11. Further, the z-score in assay [14] is -3.29; in assay [15] it was -1.63; in assay [16], 1.35; in assay [17] it was -1.04 (inactive); in [18], -0.735; in assay [19], -1.9. Moreover, the z-score in assay [20] is 0.314 (inactive). Also, the composite z-score in [2] was -0.0654.
